Laboratory results: the supplement of paper PMC11732987, “Enantioselective OTUD7B fragment discovery through chemoproteomics screening and high-throughput optimisation” (Communications Chemistry, 2025)

Experiments:
Test in all cases: log2 ratio of Biotin-Ahx-Ub-VS probe labelling (fragment/DMSO); higher = less target engagement (more negative = stronger competition), active = hit call of the paper (q ≤ 0.05, log2 ratio ≤ -1)
Conditions in all cases: compound concentration: 200 uM; treatment time: 3 h
USP34 = USP34 (UniProt Q70CQ2)
Outline: (§1)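 Labelling with Biotin-Ahx-Ub-VS (0.5 µM final, 1 h) followed a 3 h triplicate treatment of HEK293T lysate (495 µg per sample, Tris/CHAPS/IGEPAL buffer with protease inhibitors) with fragment at 200 µM or vehicle. Labelled DUBs were NeutrAvidin-enriched, digested with LysC and trypsin, and run by diaPASEF LC-MS/MS. The values, average log2 fragment/vehicle ratios by unpaired t-test, come from global-median-normalised Spectronaut label-free quantities. Proteins with ≥2 unique peptides were used.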

USP36 = molecular target: T1, USP36 (UniProt Q9P275)
T1 sequence (whole entry): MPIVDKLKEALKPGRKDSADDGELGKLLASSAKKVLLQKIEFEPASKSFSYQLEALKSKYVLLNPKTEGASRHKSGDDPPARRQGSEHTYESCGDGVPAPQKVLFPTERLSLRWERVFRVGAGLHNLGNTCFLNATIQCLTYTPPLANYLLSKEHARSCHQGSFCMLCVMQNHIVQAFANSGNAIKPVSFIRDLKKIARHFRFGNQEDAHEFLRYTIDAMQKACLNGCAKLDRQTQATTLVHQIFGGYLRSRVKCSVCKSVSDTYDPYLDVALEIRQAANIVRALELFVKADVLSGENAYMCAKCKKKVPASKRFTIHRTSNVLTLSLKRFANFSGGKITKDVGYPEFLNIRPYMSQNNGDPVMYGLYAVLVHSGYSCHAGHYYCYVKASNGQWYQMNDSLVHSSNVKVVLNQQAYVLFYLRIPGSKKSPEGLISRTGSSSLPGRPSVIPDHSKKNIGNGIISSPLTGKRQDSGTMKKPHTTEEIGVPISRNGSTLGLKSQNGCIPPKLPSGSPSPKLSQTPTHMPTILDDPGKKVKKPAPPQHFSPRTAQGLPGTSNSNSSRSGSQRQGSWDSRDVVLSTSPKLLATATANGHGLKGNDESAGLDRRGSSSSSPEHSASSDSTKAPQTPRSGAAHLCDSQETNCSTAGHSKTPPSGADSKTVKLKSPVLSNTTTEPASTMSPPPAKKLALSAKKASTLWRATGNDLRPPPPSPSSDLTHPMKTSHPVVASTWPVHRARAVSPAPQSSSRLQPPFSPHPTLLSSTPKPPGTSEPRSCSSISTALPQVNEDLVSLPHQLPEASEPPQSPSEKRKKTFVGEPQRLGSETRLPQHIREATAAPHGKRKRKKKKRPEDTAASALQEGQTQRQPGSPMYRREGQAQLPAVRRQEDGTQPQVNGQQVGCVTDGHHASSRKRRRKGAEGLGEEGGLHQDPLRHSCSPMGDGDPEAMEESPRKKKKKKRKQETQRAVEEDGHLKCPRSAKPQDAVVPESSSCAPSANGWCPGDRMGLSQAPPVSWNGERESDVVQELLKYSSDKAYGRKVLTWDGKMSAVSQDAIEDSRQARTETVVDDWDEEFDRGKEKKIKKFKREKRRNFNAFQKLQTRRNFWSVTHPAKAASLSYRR
Outline: as §1

USP38 = molecular target: T2, USP38 (UniProt Q8NB14)
T2 sequence (whole entry): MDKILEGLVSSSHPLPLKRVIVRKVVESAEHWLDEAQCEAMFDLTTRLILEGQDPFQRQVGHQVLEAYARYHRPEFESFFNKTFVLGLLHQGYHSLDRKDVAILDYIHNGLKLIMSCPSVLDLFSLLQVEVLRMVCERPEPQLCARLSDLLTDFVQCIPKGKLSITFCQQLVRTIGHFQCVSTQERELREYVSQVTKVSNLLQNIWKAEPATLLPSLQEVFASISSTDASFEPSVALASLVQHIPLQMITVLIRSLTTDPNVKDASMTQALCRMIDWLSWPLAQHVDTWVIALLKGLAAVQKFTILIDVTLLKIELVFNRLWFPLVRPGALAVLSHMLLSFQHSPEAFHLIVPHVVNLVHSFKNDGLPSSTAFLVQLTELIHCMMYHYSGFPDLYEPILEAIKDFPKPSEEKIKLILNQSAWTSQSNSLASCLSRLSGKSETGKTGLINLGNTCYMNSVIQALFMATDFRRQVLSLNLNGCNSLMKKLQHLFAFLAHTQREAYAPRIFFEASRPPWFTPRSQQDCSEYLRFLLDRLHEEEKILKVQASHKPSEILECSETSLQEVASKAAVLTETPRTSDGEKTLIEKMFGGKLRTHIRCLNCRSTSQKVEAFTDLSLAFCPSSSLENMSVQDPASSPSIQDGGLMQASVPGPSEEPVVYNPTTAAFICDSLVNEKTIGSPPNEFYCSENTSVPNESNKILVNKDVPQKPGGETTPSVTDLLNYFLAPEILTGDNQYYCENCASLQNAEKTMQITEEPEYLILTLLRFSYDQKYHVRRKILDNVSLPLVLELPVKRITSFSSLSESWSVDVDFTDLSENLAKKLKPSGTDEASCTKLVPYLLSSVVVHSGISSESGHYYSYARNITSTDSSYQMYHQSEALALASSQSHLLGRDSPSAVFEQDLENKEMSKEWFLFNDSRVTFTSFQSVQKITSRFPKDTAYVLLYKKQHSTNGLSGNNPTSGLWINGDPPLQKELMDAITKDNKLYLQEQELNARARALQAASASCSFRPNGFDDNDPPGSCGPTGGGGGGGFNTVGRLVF
Outline: as §1

USP39 = molecular target: T3, USP39 (UniProt Q53GS9)
T3 sequence (whole entry): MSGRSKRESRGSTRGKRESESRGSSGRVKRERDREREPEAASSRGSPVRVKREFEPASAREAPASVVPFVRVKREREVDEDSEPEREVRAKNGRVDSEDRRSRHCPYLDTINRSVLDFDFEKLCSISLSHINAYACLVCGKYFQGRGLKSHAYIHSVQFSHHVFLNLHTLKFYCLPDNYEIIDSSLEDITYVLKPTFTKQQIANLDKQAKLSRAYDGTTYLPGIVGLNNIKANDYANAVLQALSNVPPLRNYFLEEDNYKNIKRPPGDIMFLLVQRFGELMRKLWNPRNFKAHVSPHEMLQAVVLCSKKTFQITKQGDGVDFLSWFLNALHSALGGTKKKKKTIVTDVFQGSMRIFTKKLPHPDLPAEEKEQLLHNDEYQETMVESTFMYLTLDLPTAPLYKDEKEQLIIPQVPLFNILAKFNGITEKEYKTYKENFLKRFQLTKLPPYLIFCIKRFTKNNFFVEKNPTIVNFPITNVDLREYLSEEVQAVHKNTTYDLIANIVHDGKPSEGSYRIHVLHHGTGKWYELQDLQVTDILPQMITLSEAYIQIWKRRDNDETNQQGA
Outline: as §1

USP4 = molecular target: T4, USP4 (UniProt Q13107)
T4 sequence (whole entry): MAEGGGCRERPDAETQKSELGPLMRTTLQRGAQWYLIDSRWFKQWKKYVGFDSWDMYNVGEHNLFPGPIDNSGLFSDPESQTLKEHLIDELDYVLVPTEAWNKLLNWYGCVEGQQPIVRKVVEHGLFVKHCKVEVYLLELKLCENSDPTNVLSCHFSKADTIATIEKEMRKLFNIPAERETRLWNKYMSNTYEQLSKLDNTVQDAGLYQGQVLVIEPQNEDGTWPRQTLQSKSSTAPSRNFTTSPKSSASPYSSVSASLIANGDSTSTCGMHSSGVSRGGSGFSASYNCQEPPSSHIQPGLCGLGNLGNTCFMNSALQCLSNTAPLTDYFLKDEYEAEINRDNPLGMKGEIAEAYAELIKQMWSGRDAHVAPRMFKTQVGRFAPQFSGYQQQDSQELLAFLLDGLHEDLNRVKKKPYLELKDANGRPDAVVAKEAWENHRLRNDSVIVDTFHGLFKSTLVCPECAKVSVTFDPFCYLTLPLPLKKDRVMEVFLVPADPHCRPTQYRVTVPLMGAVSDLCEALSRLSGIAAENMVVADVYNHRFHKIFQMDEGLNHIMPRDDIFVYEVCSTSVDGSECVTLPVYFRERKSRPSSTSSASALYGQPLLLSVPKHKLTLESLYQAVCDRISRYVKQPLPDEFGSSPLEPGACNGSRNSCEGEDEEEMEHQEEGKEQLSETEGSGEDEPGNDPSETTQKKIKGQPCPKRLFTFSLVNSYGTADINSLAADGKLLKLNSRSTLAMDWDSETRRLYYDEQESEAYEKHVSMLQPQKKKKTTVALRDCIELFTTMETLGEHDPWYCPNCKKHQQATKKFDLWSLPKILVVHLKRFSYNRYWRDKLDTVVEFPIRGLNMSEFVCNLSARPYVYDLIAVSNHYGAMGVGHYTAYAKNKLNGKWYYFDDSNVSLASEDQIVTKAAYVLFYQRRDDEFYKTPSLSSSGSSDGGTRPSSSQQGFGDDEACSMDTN
Outline: as §1

Measured: log2 ratio of Biotin-Ahx-Ub-VS probe labelling

USP34, sequence (Q70CQ2 whole entry, the tested form may be a part): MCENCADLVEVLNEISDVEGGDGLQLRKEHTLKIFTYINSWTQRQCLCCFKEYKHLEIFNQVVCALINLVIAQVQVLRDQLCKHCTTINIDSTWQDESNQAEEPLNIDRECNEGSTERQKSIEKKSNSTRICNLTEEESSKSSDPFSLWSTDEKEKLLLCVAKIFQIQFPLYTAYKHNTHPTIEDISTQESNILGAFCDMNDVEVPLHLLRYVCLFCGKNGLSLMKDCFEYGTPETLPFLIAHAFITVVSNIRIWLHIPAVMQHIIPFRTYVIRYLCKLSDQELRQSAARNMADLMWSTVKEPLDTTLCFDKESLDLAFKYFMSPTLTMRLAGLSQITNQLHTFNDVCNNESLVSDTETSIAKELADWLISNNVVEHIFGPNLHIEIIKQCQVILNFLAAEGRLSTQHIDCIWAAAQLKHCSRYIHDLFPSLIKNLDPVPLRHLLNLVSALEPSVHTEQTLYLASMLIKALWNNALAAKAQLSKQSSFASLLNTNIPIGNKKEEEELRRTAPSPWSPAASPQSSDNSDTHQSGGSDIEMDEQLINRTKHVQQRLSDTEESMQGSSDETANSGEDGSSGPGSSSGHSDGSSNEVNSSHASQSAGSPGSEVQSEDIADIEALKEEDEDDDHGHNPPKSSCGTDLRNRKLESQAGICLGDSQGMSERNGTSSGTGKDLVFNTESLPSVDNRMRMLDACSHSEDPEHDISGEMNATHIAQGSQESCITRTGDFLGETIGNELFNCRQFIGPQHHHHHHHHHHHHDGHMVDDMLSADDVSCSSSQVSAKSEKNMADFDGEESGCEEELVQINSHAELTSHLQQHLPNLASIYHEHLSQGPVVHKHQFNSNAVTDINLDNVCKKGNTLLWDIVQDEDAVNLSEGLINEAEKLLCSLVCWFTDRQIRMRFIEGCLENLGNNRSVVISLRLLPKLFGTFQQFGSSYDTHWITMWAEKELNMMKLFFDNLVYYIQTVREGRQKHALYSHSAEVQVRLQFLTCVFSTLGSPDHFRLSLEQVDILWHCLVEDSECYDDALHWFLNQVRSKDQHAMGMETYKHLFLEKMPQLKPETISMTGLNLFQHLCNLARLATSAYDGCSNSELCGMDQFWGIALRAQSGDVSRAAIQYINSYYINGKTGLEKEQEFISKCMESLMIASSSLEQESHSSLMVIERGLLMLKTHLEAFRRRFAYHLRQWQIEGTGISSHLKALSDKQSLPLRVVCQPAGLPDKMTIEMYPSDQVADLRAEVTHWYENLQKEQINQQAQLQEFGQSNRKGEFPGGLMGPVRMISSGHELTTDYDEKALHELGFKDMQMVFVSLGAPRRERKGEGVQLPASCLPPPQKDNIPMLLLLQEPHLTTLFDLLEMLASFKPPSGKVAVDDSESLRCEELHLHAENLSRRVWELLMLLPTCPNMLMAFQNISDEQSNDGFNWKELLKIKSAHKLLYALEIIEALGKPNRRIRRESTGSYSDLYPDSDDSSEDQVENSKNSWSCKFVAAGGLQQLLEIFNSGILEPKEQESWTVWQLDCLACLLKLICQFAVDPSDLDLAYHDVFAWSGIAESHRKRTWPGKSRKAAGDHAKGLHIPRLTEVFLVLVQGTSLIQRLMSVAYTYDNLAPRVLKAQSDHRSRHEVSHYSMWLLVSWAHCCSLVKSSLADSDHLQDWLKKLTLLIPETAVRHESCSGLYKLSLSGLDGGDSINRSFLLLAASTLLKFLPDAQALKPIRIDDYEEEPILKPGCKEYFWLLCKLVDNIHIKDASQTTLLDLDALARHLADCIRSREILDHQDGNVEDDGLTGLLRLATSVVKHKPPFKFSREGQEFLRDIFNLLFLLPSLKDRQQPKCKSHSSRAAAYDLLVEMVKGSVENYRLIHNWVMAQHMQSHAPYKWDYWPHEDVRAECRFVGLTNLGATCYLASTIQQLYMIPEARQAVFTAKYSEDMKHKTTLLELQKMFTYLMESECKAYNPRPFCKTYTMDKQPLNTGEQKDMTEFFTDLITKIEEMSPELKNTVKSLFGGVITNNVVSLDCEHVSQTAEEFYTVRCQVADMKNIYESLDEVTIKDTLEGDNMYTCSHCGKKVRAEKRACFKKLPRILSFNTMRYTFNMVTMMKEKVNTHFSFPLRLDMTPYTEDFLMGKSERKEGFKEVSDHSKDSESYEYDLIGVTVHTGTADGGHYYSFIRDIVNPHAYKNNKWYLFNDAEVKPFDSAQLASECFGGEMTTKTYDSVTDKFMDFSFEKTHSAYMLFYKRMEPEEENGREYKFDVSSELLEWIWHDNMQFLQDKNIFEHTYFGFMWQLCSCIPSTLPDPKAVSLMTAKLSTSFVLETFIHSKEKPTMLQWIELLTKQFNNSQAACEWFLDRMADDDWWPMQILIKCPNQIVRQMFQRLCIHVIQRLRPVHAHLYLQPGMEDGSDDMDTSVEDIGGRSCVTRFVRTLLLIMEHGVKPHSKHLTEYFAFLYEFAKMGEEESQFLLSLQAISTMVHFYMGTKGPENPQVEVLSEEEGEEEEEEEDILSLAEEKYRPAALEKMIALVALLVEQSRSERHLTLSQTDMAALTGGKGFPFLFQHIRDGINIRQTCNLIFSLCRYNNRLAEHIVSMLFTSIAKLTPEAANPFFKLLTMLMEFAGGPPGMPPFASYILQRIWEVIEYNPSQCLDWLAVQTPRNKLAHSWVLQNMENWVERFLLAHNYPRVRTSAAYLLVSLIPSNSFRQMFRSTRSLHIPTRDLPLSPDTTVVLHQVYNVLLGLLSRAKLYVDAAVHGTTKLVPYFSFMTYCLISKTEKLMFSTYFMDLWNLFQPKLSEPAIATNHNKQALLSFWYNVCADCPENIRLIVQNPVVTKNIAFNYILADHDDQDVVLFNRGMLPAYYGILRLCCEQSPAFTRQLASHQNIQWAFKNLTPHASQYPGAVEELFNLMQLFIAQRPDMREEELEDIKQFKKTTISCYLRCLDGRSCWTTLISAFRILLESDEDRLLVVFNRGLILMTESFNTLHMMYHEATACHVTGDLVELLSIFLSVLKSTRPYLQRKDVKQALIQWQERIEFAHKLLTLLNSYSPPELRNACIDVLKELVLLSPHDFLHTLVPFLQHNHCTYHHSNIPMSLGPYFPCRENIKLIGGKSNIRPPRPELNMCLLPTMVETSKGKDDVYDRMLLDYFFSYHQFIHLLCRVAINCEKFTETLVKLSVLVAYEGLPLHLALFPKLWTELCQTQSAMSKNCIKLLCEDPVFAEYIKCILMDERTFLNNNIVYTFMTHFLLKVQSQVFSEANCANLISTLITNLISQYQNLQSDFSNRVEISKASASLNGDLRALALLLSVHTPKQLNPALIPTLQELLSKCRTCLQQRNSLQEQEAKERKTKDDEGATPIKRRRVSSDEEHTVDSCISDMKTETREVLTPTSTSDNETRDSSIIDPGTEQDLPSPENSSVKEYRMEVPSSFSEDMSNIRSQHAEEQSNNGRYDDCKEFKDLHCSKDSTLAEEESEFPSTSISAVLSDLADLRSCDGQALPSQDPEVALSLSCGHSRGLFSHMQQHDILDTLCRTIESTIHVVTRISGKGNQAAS

COc1ccccc1C(C)NC(=O)CCl (stereo not given)
inactive: USP34 -0.129 | USP36 -0.00263 | USP38 -0.182 | USP39 -0.155 | USP4 -0.226
